# Test results: PubChem BioAssay (Tox21)
# Values joined by “and” are separate entries in the source; they are usually repeats but may differ in a detail not shown here. Equal values may be shown once. Values without a mark were called inactive. Results filed as inconclusive are left out. Where a call stands in place of a potency, no number is given. Active and inactive are the calls of the source. The call rests on the fitted dose curve; in most records, active means well fitted curve in the direction sought with a large enough effect in the repeat runs; inconclusive means weak or mixed curves; inactive means no such curve, though single readings can be large; an effect the other way counts as inactive or inconclusive.
# Experiments:
# [1] = A CellTox Green Cytotoxicity Assay to monitor cytotoxicity in HEK293 cells - 40 hour (AID 1224871); further: nearly all actives have a fitted effect of over 45% in size; further: potency means the concentration at half of the fitted maximal effect
# Procedure, shortened: (§1)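 HEK293 cells, 600/well, were preincubated 5 hours and then exposed to compounds at 37 C for up to 40 hours. A cell-impermeant cyanine dye staining dead-cell DNA was read by fluorescence at 0, 8, 16, 24, 32 and 40 h time points.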
# [2] = qHTS RealTime-Glo MT Cell Viability Assay in HEK293 cells - 16 hour (AID 1224872); further: nearly all actives have a fitted effect of over 50% in size; further: potency means the concentration at half of the fitted maximal effect
# Procedure, shortened: (§2)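 Homogeneous bioluminescent viability format in HEK293 cells (600 cells/well). Following 5 h at 37 C/5% CO2, 23 nL compound was pintooled; the signal was measured repeatedly during 40 h incubation.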
# [3] = qHTS RealTime-Glo MT Cell Viability Assay in HepG2 cells - 8 hour (AID 1224873); further: nearly all actives have a fitted effect of over 55% in size
# Procedure, shortened: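 HepG2 cells mixed with RealTime-Glo MT reagents (NanoLuc plus cell-permeant prosubstrate) were seeded at 600 cells/well, incubated 5 h at 37 C/5% CO2, then pinned with compounds in DMSO; nonlytic luminescence tracked viability during 40 h treatment.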
# [4] = A CellTox Green Cytotoxicity Assay to monitor cytotoxicity in HEK293 cells - 24 hour (AID 1224875); further: nearly all actives have a fitted effect of over 45% in size; further: potency means the concentration at half of the fitted maximal effect
# Procedure, shortened: as §1
# [5] = A CellTox Green Cytotoxicity Assay to monitor cytotoxicity in HepG2 cells - 16 hour (AID 1224876); further: nearly all actives have a fitted effect of over 45% in size; further: potency means the concentration at half of the fitted maximal effect
# Procedure, shortened: (§3)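 HepG2 cells, 600/well, preincubated 5 h with CellTox Green dye, then exposed to Tox21 compounds in DMSO at 37 C for up to 40 h. Dead-cell DNA fluorescence read at the indicated time point.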
# [6] = qHTS RealTime-Glo MT Cell Viability Assay in HepG2 cells - 32 hour (AID 1224877); further: nearly all actives have a fitted effect of over 55% in size; further: potency means the concentration at half of the fitted maximal effect
# Procedure, shortened: (§4)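 Cell number in HepG2 cultures estimated from NanoLuc luminescence generated by metabolic reduction of a prosubstrate by living cells. The homogeneous, nonlytic format allowed repeated reads at 0, 8, 16, 24, 32 and 40 h of compound exposure.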
# [7] = A CellTox Green Cytotoxicity Assay to monitor cytotoxicity in HepG2 cells - 24 hour (AID 1224878); further: nearly all actives have a fitted effect of over 45% in size; further: potency means the concentration at half of the fitted maximal effect
# Procedure, shortened: as §3
# [8] = A CellTox Green Cytotoxicity Assay to monitor cytotoxicity in HepG2 cells - 40 hour (AID 1224879); further: nearly all actives have a fitted effect of over 40% in size; further: potency means the concentration at half of the fitted maximal effect
# Procedure, shortened: as §3
# [9] = qHTS RealTime-Glo MT Cell Viability Assay in HEK293 cells - 0 hour (AID 1224880)
# Procedure, shortened: (§5)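 600 cells/well were plated with the nonlytic NanoLuc/prosubstrate reagent, pre-incubated 5 h, then given 23 nL of compound in DMSO. Incubation at 37 C for 40 h, with luminescence from viable-cell-reduced substrate read repeatedly from 0 h.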
# [10] = A CellTox Green Cytotoxicity Assay to monitor cytotoxicity in HEK293 cells - 32 hour (AID 1224881); further: nearly all actives have a fitted effect of over 40% in size; further: potency means the concentration at half of the fitted maximal effect
# Procedure, shortened: as §1
# [11] = A CellTox Green Cytotoxicity Assay to monitor cytotoxicity in HepG2 cells - 0 hour (AID 1224882); further: nearly all actives have a fitted effect of over 35% in size
# Procedure, shortened: as §3
# [12] = A CellTox Green Cytotoxicity Assay to monitor cytotoxicity in HepG2 cells - 32 hour (AID 1224883); further: nearly all actives have a fitted effect of over 50% in size; further: potency means the concentration at half of the fitted maximal effect
# Procedure, shortened: as §3
# [13] = qHTS RealTime-Glo MT Cell Viability Assay in HEK293 cells - 24 hour (AID 1224886); further: nearly all actives have a fitted effect of over 50% in size; further: potency means the concentration at half of the fitted maximal effect
# Procedure, shortened: as §2
# [14] = qHTS RealTime-Glo MT Cell Viability Assay in HEK293 cells - 8 hour (AID 1224887); further: nearly all actives have a fitted effect of over 50% in size; further: potency means the concentration at half of the fitted maximal effect
# Procedure, shortened: as §5
# [15] = A CellTox Green Cytotoxicity Assay to monitor cytotoxicity in HEK293 cells - 16 hour (AID 1224888); further: nearly all actives have a fitted effect of over 35% in size; further: potency means the concentration at half of the fitted maximal effect
# Procedure, shortened: as §1
# [16] = qHTS RealTime-Glo MT Cell Viability Assay in HepG2 cells - 0 hour (AID 1224889); further: nearly all actives have a fitted effect of over 50% in size
# Procedure, shortened: as §4
# [17] = A CellTox Green Cytotoxicity Assay to monitor cytotoxicity in HepG2 cells - 8 hour (AID 1224890); further: nearly all actives have a fitted effect of over 45% in size
# Procedure, shortened: as §3
# [18] = A CellTox Green Cytotoxicity Assay to monitor cytotoxicity in HEK293 cells - 8 hour (AID 1224884); further: nearly all actives have a fitted effect of over 35% in size; further: potency means the concentration at half of the fitted maximal effect
# Procedure, shortened: as §1
# [19] = qHTS RealTime-Glo MT Cell Viability Assay in HepG2 cells - 16 hour (AID 1224885); further: nearly all actives have a fitted effect of over 50% in size; further: potency means the concentration at half of the fitted maximal effect
# Procedure, shortened: as §4
# [20] = qHTS RealTime-Glo MT Cell Viability Assay in HEK293 cells - 40 hour (AID 1224874); details: RealTime-Glo luminescence; max response: hits give low values; further: nearly all actives have a fitted effect of over 50% in size; further: potency means the concentration at half of the fitted maximal effect
# Procedure, shortened: as §5
compound,measurement,setting,value
CCOC(=O)COc1cc(-c2nn(C)c(OC(F)F)c2Cl)c(F)cc1Cl,Potency,[1],inactive
same,Potency,[2],inactive
same,Potency,[3],inactive
same,Potency,[4],inactive
same,Potency,[5],inactive
same,Potency,[6],inactive
same,Potency,[7],inactive
same,Potency,[8],inactive
same,Potency,[9],inactive
same,Potency,[10],inactive
same,Potency,[11],inactive
same,Potency,[12],inactive
same,Potency,[13],inactive
same,Potency,[14],inactive
same,Potency,[15],inactive
same,Potency,[16],inactive
same,Potency,[17],inactive
CCC(COC(=O)c1cc(OC)c(OC)c(OC)c1)(c1ccccc1)N(C)C (stereo unspecified),Potency,[1],inactive
same,Potency,[2],26.8 µM (active)
same,Potency,[3],inactive
same,Potency,[4],inactive
same,Potency,[5],inactive
same,Potency,[6],inactive
same,Potency,[7],inactive
same,Potency,[8],inactive
same,Potency,[9],inactive
same,Potency,[10],inactive
same,Potency,[11],inactive
same,Potency,[12],inactive
same,Potency,[18],inactive
same,Potency,[19],inactive
same,Potency,[15],inactive
same,Potency,[16],inactive
same,Potency,[17],inactive
CC1(C)[C@H](C=C(Cl)Cl)[C@@H]1C(=O)O[C@@H](C#N)c1cccc(Oc2ccccc2)c1,Potency,[1],inactive
same,Potency,[2],inactive
same,Potency,[3],inactive
same,Potency,[4],inactive
same,Potency,[5],inactive
same,Potency,[6],inactive
same,Potency,[7],inactive
same,Potency,[8],inactive
same,Potency,[9],inactive
same,Potency,[10],inactive
same,Potency,[11],inactive
same,Potency,[12],inactive
same,Potency,[18],inactive
same,Potency,[19],inactive
same,Potency,[13],inactive
same,Potency,[14],inactive
same,Potency,[15],inactive
same,Potency,[16],inactive
same,Potency,[17],inactive
Cc1ccc2ccccc2c1,Potency,[1],inactive
same,Potency,[2],inactive
same,Potency,[3],inactive
same,Potency,[4],inactive
same,Potency,[5],inactive
same,Potency,[6],inactive
same,Potency,[7],inactive
same,Potency,[9],inactive
same,Potency,[10],inactive
same,Potency,[11],inactive
same,Potency,[12],inactive
same,Potency,[18],inactive
same,Potency,[19],inactive
same,Potency,[13],inactive
same,Potency,[14],inactive
same,Potency,[15],inactive
same,Potency,[16],inactive
same,Potency,[17],inactive
ClC=C(Cl)Cl,Potency,[1],inactive
same,Potency,[2],inactive
same,Potency,[3],inactive
same,Potency,[4],inactive
same,Potency,[5],inactive
same,Potency,[6],inactive
same,Potency,[7],inactive
same,Potency,[8],inactive
same,Potency,[9],inactive
same,Potency,[10],inactive
same,Potency,[11],inactive
same,Potency,[12],inactive
same,Potency,[18],inactive
same,Potency,[13],inactive
same,Potency,[14],inactive
same,Potency,[15],inactive
same,Potency,[16],inactive
same,Potency,[17],inactive
CCOC(=O)CBr,Potency,[1],inactive
same,Potency,[3],inactive
same,max response,[20],-15%
same,Potency,[4],inactive
same,Potency,[6],inactive
same,Potency,[7],inactive
same,Potency,[9],inactive
same,Potency,[10],inactive
same,Potency,[12],inactive
same,Potency,[18],inactive
same,Potency,[15],inactive
same,Potency,[16],inactive
C=COC(C)=O,Potency,[1],inactive
same,Potency,[2],inactive
same,Potency,[3],inactive
same,Potency,[4],inactive
same,Potency,[6],inactive
same,Potency,[7],inactive
same,Potency,[8],inactive
same,Potency,[9],inactive
same,Potency,[10],inactive
same,Potency,[11],inactive
same,Potency,[12],inactive
same,Potency,[18],inactive
same,Potency,[19],inactive
same,Potency,[13],inactive
same,Potency,[16],inactive
same,Potency,[17],inactive
II,Potency,[1],38.9 µM (active)
same,Potency,[2],inactive
same,max response,[20],-3.85%
same,Potency,[4],38.9 µM (active)
same,Potency,[5],38.9 µM (active)
same,Potency,[6],7.76 µM (active)
same,Potency,[7],34.7 µM (active)
same,Potency,[8],38.9 µM (active)
same,Potency,[10],38.9 µM (active)
same,Potency,[11],inactive
same,Potency,[12],38.9 µM (active)
same,Potency,[18],34.7 µM (active)
same,Potency,[19],27.5 µM (active)
same,Potency,[13],inactive
same,Potency,[14],inactive
same,Potency,[15],38.9 µM (active)
O=C(Nc1ccccc1)Nc1ccnc(Cl)c1,Potency,[1],inactive
same,Potency,[3],inactive
same,Potency,[20],19.5 µM (active)
same,Potency,[4],inactive
same,Potency,[6],inactive
same,Potency,[7],inactive
same,Potency,[9],inactive
same,Potency,[10],inactive
same,Potency,[11],inactive
same,Potency,[18],inactive
same,Potency,[19],inactive
same,Potency,[13],19.5 µM (active)
same,Potency,[15],inactive
same,Potency,[17],inactive
CC(=O)c1cc2c(cc1C)C(C)(C)C(C)CC2(C)C (stereo unspecified),Potency,[1],19.5 µM (active)
same,Potency,[3],inactive
same,max response,[20],-12.1%
same,Potency,[4],19.5 µM (active)
same,Potency,[6],inactive
same,Potency,[7],38.9 µM (active)
same,Potency,[8],38.9 µM (active)
same,Potency,[9],inactive
same,Potency,[10],19.5 µM (active)
same,Potency,[12],38.9 µM (active)
same,Potency,[19],inactive
same,Potency,[15],19.5 µM (active)
same,Potency,[16],inactive
O=C(O)C(F)(F)C(F)(F)C(F)(F)C(F)(F)C(F)(F)C(F)(F)C(F)(F)C(F)(F)C(F)(F)C(F)(F)F,Potency,[1],inactive
same,Potency,[2],inactive
same,max response,[20],13.9%
same,Potency,[4],inactive
same,Potency,[9],inactive
same,Potency,[10],inactive
same,Potency,[13],inactive
same,Potency,[14],inactive
same,Potency,[15],inactive
BrCC(Br)C1CCC(Br)C(Br)C1 (stereo unspecified),Potency,[1],inactive
same,Potency,[3],inactive
same,max response,[20],-20.5%
same,Potency,[4],inactive
same,Potency,[5],inactive
same,Potency,[6],inactive
same,Potency,[7],inactive
same,Potency,[8],inactive
same,Potency,[9],inactive
same,Potency,[10],inactive
same,Potency,[11],inactive
same,Potency,[12],inactive
same,Potency,[18],inactive
same,Potency,[15],inactive
same,Potency,[16],inactive
same,Potency,[17],inactive
CS/C(C)=N/OC(=O)N(C)SN(C)C(=O)O/N=C(\C)SC,Potency,[1],49 µM (active)
same,Potency,[2],38.9 µM (active)
same,Potency,[7],54.9 µM (active)
same,Potency,[8],54.9 µM (active)
same,Potency,[10],54.9 µM (active)
same,Potency,[11],inactive
same,Potency,[12],54.9 µM (active)
same,Potency,[13],49 µM (active)
same,Potency,[14],43.6 µM (active)
same,Potency,[16],inactive
CCCN(CC1CC1)c1c([N+](=O)[O-])cc(C(F)(F)F)cc1[N+](=O)[O-],Potency,[1],inactive
same,Potency,[3],inactive
same,max response,[20],9.65%
same,Potency,[4],inactive
same,Potency,[5],inactive
same,Potency,[6],inactive
same,Potency,[7],inactive
same,Potency,[8],inactive
same,Potency,[9],inactive
same,Potency,[10],inactive
same,Potency,[11],inactive
same,Potency,[12],inactive
same,Potency,[19],inactive
same,Potency,[13],inactive
same,Potency,[15],inactive
same,Potency,[16],inactive
same,Potency,[17],inactive
C(=NC1CCCCC1)=NC1CCCCC1,Potency,[1],19.6 µM (active) and 21.9 µM (active)
same,Potency,[2],19.6 µM (active) and 19.5 µM (active)
same,Potency,[20],17.5 µM (active) and 24.5 µM (active)
same,Potency,[4],22 µM (active) and 34.7 µM (active)
same,Potency,[6],12.4 µM (active) and 12.3 µM (active)
same,Potency,[7],11 µM (active) and 15.5 µM (active)
same,Potency,[8],9.84 µM (active) and 11 µM (active)
same,Potency,[9],inactive
same,Potency,[10],19.6 µM (active) and 24.5 µM (active)
same,Potency,[12],11 µM (active) and 12.3 µM (active)
same,Potency,[18],inactive
same,Potency,[13],19.6 µM (active) and 19.5 µM (active)
same,Potency,[16],inactive
same,Potency,[17],inactive
